Measured values from PubChem BioAssay AID504332 (National Center for Advancing Translational Sciences (NCATS), 2011).
Where “and” joins values, the source holds several entries; their conditions need not be identical. Equal entries are not always repeated. The whole screen tested about 350,000 compounds, of which about 31,000 (8.9%) were called active. Roughly 15% stayed inconclusive and do not appear here. This is one part of a sample in which actives are shown more often than they occur. Calls follow the shape of the dose curve; as a rule, active = well fitted inhibition curve with a large enough effect; inconclusive = small, poorly fitted or top-dose-only effect; inactive = no such curve, though single readings can be large or run the other way. Some compounds were tested as several samples or in several runs, with calls that do not always agree.

Target: Histone-lysine N-methyltransferase EHMT2 (Homo sapiens) (UniProt Q96KQ7)
Test: qHTS Assay for Inhibitors of Histone Lysine Methyltransferase G9a; also: nearly all actives have a fitted effect of over 75% in size
Details: G9a H3K9 monomethylation, AlphaScreen, 2 h; series mostly up to 59 µM; activity, negative = inhibition: at the top concentration
Summary of the method: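 Compounds were preincubated with 20 nM G9a for 15 min, after which biotinylated H3K9 peptide (500 nM) and SAM (20 uM) started a 2 h room-temperature reaction. Monomethylated product was quantified by antibody-based AlphaScreen chemiluminescence.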
% is scaled to controls: 0 for no effect and ±100 for the full control effect; potency is read from the fitted curve at half-maximal effect.

Chain of Histone-lysine N-methyltransferase EHMT2 (Homo sapiens) (Q96KQ7 913-1193 limits assumed): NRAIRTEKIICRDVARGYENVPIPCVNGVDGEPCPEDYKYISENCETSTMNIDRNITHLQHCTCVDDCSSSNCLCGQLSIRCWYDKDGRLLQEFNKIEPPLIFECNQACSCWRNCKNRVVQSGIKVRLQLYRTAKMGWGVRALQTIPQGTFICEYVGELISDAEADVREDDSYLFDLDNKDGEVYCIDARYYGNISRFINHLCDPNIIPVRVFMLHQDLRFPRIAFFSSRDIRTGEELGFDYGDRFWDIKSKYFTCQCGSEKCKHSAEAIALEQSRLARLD

| Structure (SMILES) | activity, negative = inhibition | Potency |
| --- | --- | --- |
| CCN(CC(=O)Nc1ccc(OC)cc1)C(=O)c1ccc(Cl)c(S(=O)(=O)N2CCCC2)c1 | 11.9% (inactive) |  |
| Cc1ccnc(NC(=O)CNC(=O)c2ccccc2)c1 | -3.79% [at 102 µM] (inactive) |  |
| Cc1ccc(C(=O)Nc2ccn(C)n2)cc1 | 0.254% [at 12.7 µM] (inactive) |  |
| CCN(CC)C(=O)C(=O)c1cn(CC(=O)NCc2ccc3c(c2)OCO3)c2ccccc12 | 27.8% [at 12.7 µM] (inactive) |  |
| CCC(C)N(C(=O)Cn1nc(C)c([N+](=O)[O-])c1C)C1CCS(=O)(=O)C1 (stereo unspecified) | -29.5% [at 102 µM] (inactive) |  |
| COC(=O)[C@H]1[C@H]2C[C@H]3c4[nH]c5ccccc5c4CCN3C[C@@H]2CC[C@@H]1O |  | inactive and 12.6 µM (active) |
| CCNC(=O)CSc1nc(-c2ccccc2)cs1 | -2.39% [at 102 µM] (inactive) |  |
| Cc1ccc(C(=O)N2CCN(C(=O)N3CCOCC3)CC2)cc1 | -4.57% (inactive) |  |
| COc1ccc2sc(N(CCCN(C)C)C(=O)c3ccc(S(=O)(=O)N(C)C4CCCCC4)cc3)nc2c1 | -7.7% [at 2.33 µM] (inactive) |  |
| CCC(=O)Nc1ccc2nc(C)n(Cc3ccccc3Cl)c(=O)c2c1 | 6.34% (inactive) |  |
| O=C(Nc1nnc(-c2ccccc2)o1)c1cc(-c2cccs2)nc2ccccc12 |  | 39.8 µM (active) |
| Cc1ccc(Cn2c(=N)c(S(=O)(=O)c3ccc(C)cc3)cc3c(=O)n4ccccc4nc32)cc1 | 12.9% [at 102 µM] (inactive) |  |
| CC1CCCC(C)N1C(=O)COC(=O)COc1ccccc1C#N (stereo unspecified) | 15.3% (inactive) |  |
| COc1ccc(S(=O)(=O)N2CCOCC2)cc1C(=O)NC1CCCCC1 | 18.8% [at 102 µM] (inactive) |  |
| Cc1ccccc1CN1C[C@@H]2C[C@@H](c3cn(C)nc3-c3ccccc3)N3CCC[C@@]23C1=O |  | 10 µM (active) |
| CCc1ccc(NC(=O)c2cc(S(=O)(=O)N3CCCC(C)C3)cn2C)cc1 (stereo unspecified) | -3.12% (inactive) |  |
| Cn1c(=O)c2c(SCC(=O)NCC3CCCO3)nc(-c3ccccc3F)nc2n(C)c1=O (stereo unspecified) | 3.42% (inactive) |  |
| Cn1c(Nc2ccccc2)cc(=O)n(C)c1=O | 61.9% [at 102 µM] (inactive) |  |
| CCn1c(CNS(=O)(=O)c2ccc(Cl)cc2)n[nH]c1=S |  | 28.2 µM (active) |
| COc1ccc(C2/C(=C(/O)c3ccc(OC(C)C)cc3)C(=O)C(=O)N2CCCN2CCOCC2)cc1 (stereo unspecified) |  | 44.7 µM (active) |
| COc1ccccc1CNC(=O)CCCn1c(=O)c2ccccc2n(CC(=O)Nc2ccc(C)cc2Cl)c1=O | 3.86% (inactive) |  |
| Cc1ccc(-c2nn(CCC(=O)Nc3ccc(Cl)c(Cl)c3)c(=O)c3ccccc23)cc1 | 5.97% (inactive) |  |
| CCc1noc(C)c1C(=O)N1CCN(S(=O)(=O)c2cccc(C(F)(F)F)c2)CC1 | 9.9% [at 12.7 µM] (inactive) |  |
| CC1CCc2sc(C(=O)NCC(c3ccco3)N3CCCCC3)cc2C1 (stereo unspecified) | 4.92% (inactive) |  |
| Cc1ccc(-c2cc(C(=O)N3CCc4ccccc4C3)no2)cc1 | 2.95% [at 102 µM] (inactive) |  |
| O=C(O)c1ccc(Cn2c(SCc3ccc(F)cc3)nc3ccncc32)cc1 | -49.2% (inactive) |  |
